Bioassay records (PubChem)
Sfp inh – inhibitors of Bacillus subtilis Sfp phosphopantetheinyl transferase. Q9F4F7. Biochemical Sfp PPTase activity, qHTS. Potency, µM, for the others: largest response in the series, negative = inhibition, usual class: inhibitors. 310,000 tested, 3.5% active;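 note: the enzyme is Sfp with the accession as filed and its product quenches rhodamine fluorescence; potency is the fitted concentration of half-maximal effect; 0% = enzyme reaction without inhibitor and -100% = no enzyme wells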
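Sfp 15 nM + cpd, 15 min RT; start w/ rhodamine-CoA 5 uM, BHQ-2-YbbR 12.5 uM (final); 50 mM Hepes pH 7.6, 10 mM MgCl2, 0.01% NP-40, 0.01% BSA; read 525/598 nm at 0 and 30 min.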
Tau FP inhib – inhibitors of human tau fibril formation. K18 P301L tau heparin fibrillization, Alexa594 FP, 6 h. P10636. 280,000 tested, 0.39% active. Potency, µM (highest dose often 57.7 µM), for the others: at the top dose activity, negative = inhibition, usual class: inhibitors. AID 1468; note: potency is the fitted concentration of half-maximal effect; nearly all actives have a fitted effect of over 55% in size
Target sequence (P10636 561-689 P618L limits assumed): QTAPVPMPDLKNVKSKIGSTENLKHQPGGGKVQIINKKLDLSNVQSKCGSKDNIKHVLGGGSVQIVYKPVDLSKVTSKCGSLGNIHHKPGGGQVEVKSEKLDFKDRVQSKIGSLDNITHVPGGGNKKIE
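Recombinant K18 P301L […], labeled with Alexa 594 at 0.24 uM over 15 uM unlabeled; heparin inducer 20 uM final; 37 C, 6 hr; FP endpoint.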
Tau fluor counter – counter-screen for tau fibril formation inhibitors; tau K18 P301L Alexa594 fluorescence, heparin fibrillization; Potency, µM (highest dose often 57.7 µM), inactives show top-dose activity change, negative = decrease; 280,000 tested, 0.93% active; AID 1463; note: potency is the fitted concentration of half-maximal effect; nearly all actives have a fitted effect of over 55% in size
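Human tau K18 P301L (15 uM unlabeled, 0.24 uM Alexa 594-labeled) in 100 mM sodium acetate pH 7 with 20 uM heparin, 6 hr at 37 C. ThT 30 uM added, 1 hr ambient; Alexa 594 FP and total fluorescence read at 555/632 nm.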
Tau fibril ThT – blocks human tau fibril formation measured by thioflavin T; P10636; recombinant tau K18 P301L (four-repeat tau fragment), heparin-induced fibrillization, ThT fluorescence; Potency, µM (titrated, usually from 57.4 µM), inactives show at the highest dose activity, negative = inhibition, actives largely listed as inhibitors; 270,000 tested, 2.1% active; note: potency is the fitted concentration of half-maximal effect; nearly all actives have a fitted effect of over 55% in size
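Tau K18 P301L fragment (15 uM unlabeled plus 0.24 uM Alexa 594-labeled) in 100 mM sodium acetate pH 7 with compound, fibrillization induced by 20 uM heparin for 6 hr at 37 C. Thioflavin T (30 uM) added, fluorescence read after 1 hr (ex 450, em 510 nm).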
Coupling enz – coupling enzyme interference in Giardia aldolase counter-screen; AID 2472; 290,000 tested, 0.67% active; coupling enzyme system counterscreen, AmpLite Red fluorescence; activity change, negative = inhibition, % at 58.2 µM, hits read low; in the data active = activity change below about -30%
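Counterscreen lacking aldolase: glyceraldehyde-3-phosphate coupling-enzyme reagent preincubated 10 min at RT with compound (at 57.5 uM final), then substrate/coupling system with AmpLite Red added; fluorescence read at 525/598 nm after 20 min RT.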
* marks the source's active call; other numbers are inactive results; ? = inconclusive; / = no result given; [ ] = dose if it differs, or a comment. Most compounds without a hit are left out; they make up all but 5.2% or so of the library. Unless noted, calls come from the whole dose curve; as a rule, active = well fitted curve in the direction sought with a large enough effect; inconclusive = small, poorly fitted or top-dose-only effect, or another doubt; inactive = no such curve, though single readings can be large; an effect the other way counts as inactive or inconclusive. Unless noted, % is set by controls: 0 for no effect and ±100 for the full control effect.

SMILES	Sfp inh	Tau FP inhib	Tau fluor counter	Tau fibril ThT	Coupling enz
CN1CC(=O)N(CC(=O)N2N=C(c3ccc(Cl)cc3)CC2c2ccco2)C1=O (stereo not given)	20µM*	-4%	-5%	-4%	-4
CC(Nc1cc(N2CCN(C(=O)C(C)(C)C)CC2)ccc1[N+](=O)[O-])c1ccccc1 (stereo not given)	5%	1%	-16%	?	-9
O=C1c2ccccc2C(=O)c2c(NCCCN(CCO)CCO)cccc21	-21%	1%	?	14µM*	0
COc1ccc(-c2nc3sc(CCNC(=O)C(=O)Nc4ccccc4C#N)c(C)n3n2)cc1	/	?	-20%	?	/
COc1cccc(CNc2ccccc2O)c1OCc1ccccc1F	50µM*	0%	?	?	-18
FC(F)(F)c1ccccc1NC(=S)Nc1cccc2cnccc12	20µM*	?	-22%	22µM*	-25
CCOc1ccc(C2C(C(N)=O)=C(C)Nc3nc(-c4ccc(OC)cc4)nn32)cc1 (stereo not given)	/	-6%	-9%	10%	/
CC(C)(C)c1ccc(C(=O)Nn2c(CCC(=O)O)ccc2-c2cccs2)cc1	56µM*	3%	-3%	2%	5
CC(C)CCOP(=O)(c1ccc(N(C)C)cc1)C(O)c1ccccn1 (stereo not given)	-2%	1%	5%	-5%	-1
CC(/C=C1\SC(=S)N(CCCC(=O)Nc2ccc(C(=O)O)c(O)c2)C1=O)=C\c1ccccc1	?	-9%	?	5µM*	5
COc1ccc(C(=O)/C(=C/O)N=Nc2ccc(F)cc2)cc1	-4%	-9%	-29%	28µM*	4
COc1cc2c(cc1N/C=C(\C#N)c1nc(-c3ccccc3)cs1)oc1ccccc12	14%	3%	-17%	-15%	6
COC(=O)CCN(Cc1ccco1)S(=O)(=O)c1ccc(F)cc1Br	31%	/	/	/	0
CCOC(=O)c1c(C)[nH]c2c1cc(O)c1ccccc12	-6%	-3%	?	16µM*	-33*
Cc1ccc(OCC(=O)Nc2cc(C(C)(C)C)on2)cc1C	45µM*	/	/	/	/
CCn1c2ccccc2c2nnc(NN)nc21	-12%	?	-11%	14µM*	-8
CN1CCN(C(=S)NC(=O)c2ccc(C(C)(C)C)cc2)CC1	-7%	7%	-1%	4%	2
COc1ccc(OC)c(-n2c(-c3cc(-c4ccco4)[nH]n3)n[nH]c2=S)c1	17%	3%	10%[2.34 µM]	1%	0
COCCCn1c(=S)[nH]c2sc3c(c2c1=O)CCCS3	35µM*	-9%	-25%	?	2
COc1ccc(OC)c(NC(=O)CSC2=Nc3ccccc3C3=NC(CCC(=O)NCCc4ccccc4)C(=O)N23)c1 (stereo not given)	/	0%	-9%	-12%	/
COc1cc(/C=C2/SC(=S)N(CC(=O)Nc3nc4ccccc4s3)C2=O)cc(OC)c1OC	-2%	0%	?	?	6
Cc1ccc(OC2C(O)COC2/C=C/C#Cc2ccc(C(C)(C)C)cc2)cc1 (stereo not given)	-3%	0%[11.6 µM]	-15%[11.6 µM]	-8%[11.5 µM]	-3
CCCOc1ccccc1Cn1c(=O)sc2ccccc21	/	-8%	-16%	-12%	/
Cc1cc2nc(-c3cccnc3SCC(=O)NC3CC3)[nH]c2cc1C	-4%	-4%	-7%	-6%	1
Cc1cccc(-c2n[nH]c(=S)n2/N=C/C=C/c2ccco2)c1	?	-9%	?	?	-2
SMILES	Sfp inh	Tau FP inhib	Tau fluor counter	Tau fibril ThT	Coupling enz
NC1=NCC2c3ccccc3Cc3ccccc3N12 (stereo not given)	20%	/	/	/	3
CC/C(=N\Nc1ccc([N+](=O)[O-])cc1)c1ccccc1	-15%	-10%	?	2µM*	2
Cc1nc2cc(N=NC3=C(O)CCCC3=O)ccc2s1	-9%	-4%	-26%	16µM*	-3
CN(C)c1ccc(C(=O)OCC(=O)NC2CCCCCC2)cc1	-18%	6%	-12%	-15%	2
O=C(CN1C(=O)CCC1=O)Nc1nc(-c2ccccn2)cs1	50µM*	-1%	-2%	-5%	1
O=C1C2ON(c3ccccc3)C(c3ccccc3F)C2C(=O)N1c1ccccc1 (stereo not given)	0%	4%	1%	4%	0
COc1ccc(NC(=O)c2ccc(-c3ccc(-c4noc(C)n4)cc3C)cc2)cc1OCCN(C)C	79µM*	0%	?	?	1
CC1=NN(c2ccccc2)C(=O)/C1=C\c1cc(C)n(-c2cccnc2)c1C	-9%	-8%	-20%	?	-1
CCc1ccc(C2C(C#N)=C(N)SC(N)=C2C#N)s1	-10%	?	?	14µM*	-1
COc1ccc(Oc2ncc3nc(-c4cc(F)cc(F)c4)c(=O)n(C)c3n2)cc1	-24%	/	/	/	0
CCOc1cc(/C=N\NC(=O)Cc2ccccc2)ccc1OCC(=O)Nc1ccc(C)c(C)c1	3%	-2%	-11%	-12%	-1
Cn1c(/C=N/Nc2nc3ccccc3[nH]2)nc2ccccc21	-8%	0%	?	4µM*	-1
CC(=O)OCC1OC(C#CCCc2ccccc2)C=CC1OC(C)=O (stereo not given)	5%	-11%[11.6 µM]	-9%[11.6 µM]	?	0
CCOc1ccccc1NS(=O)(=O)c1cccs1	15%	-2%	1%	1%	-41*
CC(C)C[C@H](NC(=O)[C@@H](Cc1c[nH]c2ccccc12)NC(=O)[C@H](Cc1ccc(O)cc1)NC(=O)[C@H](CO)NC(=O)[C@H](Cc1c[nH]c2ccccc12)NC(=O)[C@H](Cc1cnc[nH]1)NC(=O)[C@@H]1CCC(=O)N1)C(=O)N[C@@H](CCCN=C(N)N)C(=O)N1CCC[C@H]1C(=O)NCC(N)=O	11%	/	/	/	3
O=C(CCCSc1nc2ccccc2[nH]1)N1CCN(c2ccc([N+](=O)[O-])cc2)CC1	9%	-6%	-19%	0.79µM*	0
CCCC(=Nc1ccccc1)C1=C(O)C(C(=O)OC)C(C)(C)CC1=O (stereo not given)	5%	0%	5%	-15%	-3
Cc1ccc(Nc2cc(-c3ccccc3)nc(C)n2)cc1	/	3%	?	-6%	/
O=C(c1ccccc1)c1c[nH]c2ccccc12	11%	/	/	/	0
CNc1nc(C)c([N+](=O)[O-])c(Nc2ccc(OC)cc2)n1	7%	/	/	/	1
O=c1cc(CSc2ccc(Cl)cc2)[nH]c2[nH]n(-c3ccccc3)c(=O)c12	3%	6%	-19%	?	1
O=C(/C=C/c1ccco1)c1ccccc1O	?	2%	-14%	?	-1
Cc1ccc(OC(=O)c2cccc(C(=O)Oc3ccc(C)cn3)n2)nc1	50µM*	4%	-1%	-13%	4
N[C@@H](Cn1cc(F)c(=O)[nH]c1=O)C(=O)O	56µM*	7%	-2%	-6%	3
Cc1cc(Cl)c(OCCOCCN2CCCC(C)C2)c(Br)c1 (stereo not given)	-14%	-2%	-5%	-13%	3
CCOc1ccc(C(=O)Nc2nnc(S(=O)(=O)Nc3ccccc3)s2)cc1	/	-7%	-5%	-18%	/
Cc1cc(C)n(-c2nnc(N3CCN(c4ccc(F)cc4)CC3)nn2)n1	15%	5%	-24%	13µM*	-12
O=C(CNCCN1CCOCC1)Nc1ccccc1Sc1ccccc1	56µM*	3%	1%	-1%	-2
COc1ccc(-c2nc(CSc3nnc(C)n4c3cc3sccc34)c(C)o2)cc1	/	?	11%	-7%	/
